From paper PMC5540273 (PLoS ONE, 2017)

Each compound was assayed on CAMK1G. Conditions: concentration: 1 μM,replicates: in singlicate; n = 1.
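Note: KINOMEscan kinase panel screen.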

SMILES | %Inh [%]
CS(=O)c1ccc(-c2coc3ccc(-c4n[nH]c(=O)o4)cc23)cc1 (stereo not shown) | 12
O=C(Nc1cccc(Oc2ccc3nccn3n2)c1)Nc1cccc(C(F)(F)F)c1 | 0
CCNCC(Cc1ccccc1)NC(=O)c1cc(Br)c(-c2ccnc3[nH]ccc23)s1.Cl.Cl (stereo not shown) [GSK1383280] | 11
COC(=O)Nc1nc2cc(Oc3ccc(NC(=O)Nc4cc(C(F)(F)F)ccc4Cl)cc3)ccc2[nH]1.Cl [GW697465] | 0
COc1cc2nccc(Nc3ccc(Oc4ccccc4)cc3)c2cc1OC.Cl [GI261656] | 0
Cc1ccc2c(-c3ccnc(Nc4ccc(C(F)(F)F)cc4)n3)cnn2n1 [GW819776] | 0
O=C(Nc1ccccc1)c1cccc(Oc2ccc3nccn3n2)c1 | 0
C[C@@H](Oc1cc(-n2cnc3cc(-c4ccncc4)ccc32)sc1C(N)=O)c1ccccc1Cl [GSK479719] | 0
CS(=O)(=O)Nc1ccc(-c2ccnc3[nH]ccc23)cc1 [GSK993273] | 30
NC(=O)c1ccc(-c2cc3ncnc(SCC(=O)O)c3s2)cc1 | 0
CN(c1ccc2c(c1)nc(NCc1ccc(F)cc1)n2C)c1ccnc(Nc2ccc(CS(C)(=O)=O)cc2)n1.Cl [GW813244] | 22
Cn1ccc2ncnc(Oc3ccc(NC(=O)Nc4cccc(C(F)(F)F)c4)c(F)c3)c21 | 11
CCOC(=O)N1CCC(n2cnc(-c3ccc(F)cc3)c2-c2ccnc(N)n2)CC1 [SB-219952] | 0
